# Experimental data: PubChem BioAssay AID1347070 (National Center for Advancing Translational Sciences (NCATS), 2019)
# Hit rate of the full screen: of about 94,000 compounds, about 20 (0.02%) were called active. Not shown: some 1% with an inconclusive outcome. Calls come from the whole dose curve; as a rule, active = well fitted activation curve with a large enough effect; inconclusive = small, poorly fitted or top-dose-only effect; inactive = flat fitted curve, though single readings scatter. The list is a sample of the results.
# Test: qHTS of alpha-syn Inhibitors: NCGC Sytravon Library Screen; note: 0% is about no effect
# Settings: S. cerevisiae alpha-synuclein toxicity rescue, BacTiter-Glo growth, 24 h; series mostly up to 46.1 µM; growth rescue (activation): at the top concentration
# Text: The goal of this project is to identify new chemical probes capable of reversing the toxicity associated with the Parkinson disease-related protein, alpha-synuclein. Compounds will be selected on their ability to restore growth in yeast cells expressing toxic levels of alpha-synuclein. These compounds will provide a complementary approach to deciphering the tangled mechanisms of toxicity and protection that we have uncovered through genome-wide genetic screens and are beginning to uncover in a large-scale proteomics analysis with mass spectroscopy. To this end, a miniaturized assay was developed to be screened against the Molecular Libraries Small Molecule Repository (MLSMR) to discover alpha-synuclein inhibitors. […] The phenotype of interest will be that of an Activator and this screen is run against the NCGC Sytravon Library collection. NIH Chemical Genomics Center [NCGC] NIH Molecular Libraries Probe Centers Network [MLPCN] MLPCN Grant: NS060957 Assay Submitter (PI): Susan Lindquist, Whitehead Institute/MIT
# Dispense 2.5 microL yeast galactose medium per 1536-well plate, pin compound, dispense 2.5 microL alpha-synuclein expressing yeast in galactose medium at OD600=0.02 (pregrown in raffinose medium to mid-log phase) per well, incubate for 24 hr at 30 deg C, and cell growth will be measured using 5 microL of Bactiter/Glo reagent to entire plate and read using Luminescence Protocol in ViewLux.
row,SMILES,growth rescue (activation)
1,C[C@H]1CN(c2ccc(Br)cc2)C(=O)[C@@H]1CC(=O)Nc1ccc(Br)cc1,-0.722% (inactive)
2,COC(=O)CNC(=O)c1cc(-c2ccncc2)nc2ccccc12,-6.59% (inactive)
3,O=C(NC1CCCC1)c1cc(-c2ccccc2)on1,12.5% (inactive)
4,CCOc1ccc(C(CC(=O)O)n2cnnn2)cc1OC (centres undefined),-9.12% (inactive)
5,COCCN(Cc1nc(-c2ccc(C(F)(F)F)cc2)no1)C(C)C,0.309% (inactive)
6,CC(Nc1nc(C(F)(F)F)nc2ccccc12)c1cccs1 (centres undefined),-25.6% (inactive)
7,CCc1noc(C)c1C(=O)OCC(=O)c1ccc(NC(=O)CC(C)C)cc1,13.9% (inactive)
8,CCc1nc2c(=O)[nH]cnc2o1,2.78% (inactive)
9,CN(Cc1ccc(F)cc1Cl)S(=O)(=O)c1cccs1,10.8% (inactive)
10,O=C(OCC(=O)N1CCCCCC1)c1cccc(Cl)c1Cl,4.74% (inactive)
11,O=C(CN1CCCCC1)NC(=O)Nc1ccccc1F,-14.9% (inactive)
12,Cc1ccc(O)c(NC(=O)c2cc(-c3ccco3)on2)c1,-16.3% (inactive)
13,CCOC(=O)Cc1cc(=O)[nH]c(/N=C(\N)Nc2ccc(OC)cc2)n1,-4.69% (inactive)
14,COc1ccccc1N(C)C(=O)c1cc(S(=O)(=O)N2CCc3ccccc32)cn1C,6.55% (inactive)
15,COc1ccc(-c2ccc3[nH]c4c(c3c2)CCN2C[C@H]3[C@H](C)ON(C)[C@H]3C[C@@H]42)cc1,-9.12% (inactive)
16,CC(=O)Nc1ccccc1NC(=O)c1cc(C)cc(C)c1,4.72% (inactive)
17,O=C(COC(=O)Cc1ccc(Cl)cc1Cl)NCc1ccco1,17.9% (inactive)

row,SMILES,growth rescue (activation)
1,Cc1cc(=O)c2ccc(NC(=O)c3ccccc3)cc2[nH]1,0.927% (inactive)
2,Cc1cc2c3ccccc3[nH]c(=O)n2n1,-10.2% (inactive)
3,COc1cccc(COC(=O)C2CCN(S(=O)(=O)c3cccs3)CC2)c1OC,5.75% (inactive)
4,CSc1nc(-c2ccco2)nn1C(=O)c1ccccc1Cl,6.42% (inactive)
5,COc1ccc(C=C2CCC3C(CCCC34OCCO4)C2=O)cc1 (centres undefined),-0.491% (inactive)
6,Cc1cccc(NC(=O)c2cc([N+](=O)[O-])ccc2N2CCN(C)CC2)c1,-6.98% (inactive)
7,CCN(CCNC(=O)C1=C(C)C(=O)OC12CCC(C)CC2)c1ccccc1 (centres undefined),14.2% (inactive)
8,CCCCN1C(=O)C(CC(=O)NC(c2ccccc2)c2ccccc2)CC(C(=O)N2CCOCC2)=C1C (centres undefined),1.76% (inactive)
9,COCCn1c(C)cc(C(=O)COC(=O)/C=C/c2cccc(OC)c2)c1C,4.85% (inactive)
10,C[C@@H]1CN([C@@H](C)CO)C(=O)c2cc(NS(C)(=O)=O)ccc2O[C@@H](C)CCCCO[C@H]1CN(C)C(=O)Nc1ccc2c(c1)OCO2,-4.92% (inactive)
11,COc1ccc(C(=O)COC(=O)CNC(=O)c2cccs2)cc1Br,13.6% (inactive)
12,Cc1ccccc1NS(=O)(=O)CCCCC(Cl)(Cl)Cl,4.69% (inactive)
13,CC1CCN(C(=O)CCNC(=O)c2ccccc2)CC1,9.67% (inactive)
14,CC(C)CN(C(=O)COC(=O)c1ccc2ccccc2c1)c1c(N)n(Cc2ccccc2)c(=O)[nH]c1=O,-8.4% (inactive)
15,COc1ccc(/C=C(\NC(=O)c2ccccc2)C(=O)NCCN2CCOCC2)cc1OC,-13% (inactive)
16,Cc1ccc(SCCC(=O)Nc2cc(C)on2)cc1,-5.87% (inactive)
17,Cc1onc(-c2ccccc2Cl)c1C(=O)OCc1nnc(-c2ccccc2)o1,14.1% (inactive)
